# Publication PMC7862700, “An all-to-all approach to the identification of sequence-specific readers for epigenetic DNA modifications on cytosine”
# How the values were obtained:
# Experiment in all cases: DAPPL (digital affinity profiling via proximity ligation, sequencing); 10 mM Tris-HCl pH 7.5, 50 mM NaCl, 1 mM DTT, 4% glycerol, room temperature, 30 min; GST-TFs on glutathione beads, 16-mer random dsDNA library, 0.1% formaldehyde crosslink after washing; high values mean tight binding
# Conditions in all cases: protein: recombinant; tags: N-terminal GST; dsDNA, one strand shown
# FLI1 = biological target: T1, FLI1 (Homo sapiens, UniProt Q01543 1-452)
# T1 sequence: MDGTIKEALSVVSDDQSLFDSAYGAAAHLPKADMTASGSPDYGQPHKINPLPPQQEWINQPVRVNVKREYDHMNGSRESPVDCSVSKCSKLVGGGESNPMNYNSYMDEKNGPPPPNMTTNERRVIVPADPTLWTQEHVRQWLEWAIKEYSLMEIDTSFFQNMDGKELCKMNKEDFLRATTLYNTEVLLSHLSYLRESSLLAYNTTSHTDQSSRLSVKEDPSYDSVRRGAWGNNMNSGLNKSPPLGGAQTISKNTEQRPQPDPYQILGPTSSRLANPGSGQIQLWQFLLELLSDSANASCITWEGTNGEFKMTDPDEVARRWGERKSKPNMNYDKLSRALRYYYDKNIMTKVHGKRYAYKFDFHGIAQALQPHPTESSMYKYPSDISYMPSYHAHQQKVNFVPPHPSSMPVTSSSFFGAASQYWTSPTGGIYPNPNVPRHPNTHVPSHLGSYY
# Summary of the method: (§1)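 The binding signal reported is, for every hexamer, its read frequency for a factor over its read frequency for the tag-only sample. Reads came from pools of yeast-expressed, GST-fused human transcription factors on glutathione beads, barcoded with DNA and mixed with that sample, which were incubated with 200 nmole of a random double-stranded 16-mer DNA library in Tris/NaCl/DTT/glycerol buffer at room temperature for 30 min. After washing, the pools were crosslinked with 0.1% formaldehyde, proximity-ligated with BsaI/T4 ligase for 1 h at 37 °C, PCR-amplified and sequenced on an Illumina NextSeq500.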
# ELK1 = biological target: T2, ELK1 (Homo sapiens, UniProt P19419 1-428)
# T2 sequence: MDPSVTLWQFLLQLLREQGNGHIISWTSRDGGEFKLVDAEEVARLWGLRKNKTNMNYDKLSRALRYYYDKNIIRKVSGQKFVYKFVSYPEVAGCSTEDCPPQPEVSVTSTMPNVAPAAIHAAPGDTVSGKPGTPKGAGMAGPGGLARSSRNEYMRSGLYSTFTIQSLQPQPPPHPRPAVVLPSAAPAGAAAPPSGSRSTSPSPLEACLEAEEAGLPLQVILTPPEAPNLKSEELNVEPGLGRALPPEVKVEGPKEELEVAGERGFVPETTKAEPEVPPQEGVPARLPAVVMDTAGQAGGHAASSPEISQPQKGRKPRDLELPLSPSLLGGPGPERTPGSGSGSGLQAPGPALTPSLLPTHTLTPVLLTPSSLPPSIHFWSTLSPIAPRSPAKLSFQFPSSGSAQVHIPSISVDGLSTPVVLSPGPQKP
# Summary of the method: as §1
# ELF1 = ELF1 (Homo sapiens, UniProt P32519 1-619)
# Summary of the method: as §1
# SPIB = SPIB (Homo sapiens, UniProt Q01892 1-262)
# Summary of the method: as §1
# ETV5 = ETV5 (Homo sapiens, UniProt P41161 1-510)
# Summary of the method: as §1
# SPIC = biological target: T3, SPIC (Homo sapiens, UniProt Q8N5J4 1-248)
# T3 sequence: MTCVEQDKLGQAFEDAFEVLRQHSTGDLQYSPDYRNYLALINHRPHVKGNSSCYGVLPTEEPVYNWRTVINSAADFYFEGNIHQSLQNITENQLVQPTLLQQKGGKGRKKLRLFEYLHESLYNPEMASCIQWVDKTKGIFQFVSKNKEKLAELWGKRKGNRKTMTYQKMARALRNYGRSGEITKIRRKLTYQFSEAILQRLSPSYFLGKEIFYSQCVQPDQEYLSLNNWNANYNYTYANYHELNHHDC
# Summary of the method: as §1
# ELF4 = ELF4 (Homo sapiens, UniProt Q99607 1-663)
# Summary of the method: as §1
# ERF = biological target: T4, ERF (Homo sapiens, UniProt P50548 1-548)
# T4 sequence: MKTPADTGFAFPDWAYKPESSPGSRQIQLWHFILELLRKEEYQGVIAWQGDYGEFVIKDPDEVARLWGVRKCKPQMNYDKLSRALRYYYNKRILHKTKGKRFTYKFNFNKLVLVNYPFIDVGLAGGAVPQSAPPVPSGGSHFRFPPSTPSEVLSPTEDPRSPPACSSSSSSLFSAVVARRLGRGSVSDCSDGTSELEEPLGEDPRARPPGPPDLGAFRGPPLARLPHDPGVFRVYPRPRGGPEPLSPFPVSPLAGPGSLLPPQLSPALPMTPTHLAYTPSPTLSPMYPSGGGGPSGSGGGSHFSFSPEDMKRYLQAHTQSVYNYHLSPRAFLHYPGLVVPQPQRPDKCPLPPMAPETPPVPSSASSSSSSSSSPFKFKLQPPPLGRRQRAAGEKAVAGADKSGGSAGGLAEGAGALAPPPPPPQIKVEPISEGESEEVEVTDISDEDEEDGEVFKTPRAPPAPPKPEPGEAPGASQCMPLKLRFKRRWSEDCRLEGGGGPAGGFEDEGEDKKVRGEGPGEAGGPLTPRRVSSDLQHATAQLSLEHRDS
# Summary of the method: as §1
# GABPA = biological target: T5, GABPA (Homo sapiens, UniProt Q06546 1-454)
# T5 sequence: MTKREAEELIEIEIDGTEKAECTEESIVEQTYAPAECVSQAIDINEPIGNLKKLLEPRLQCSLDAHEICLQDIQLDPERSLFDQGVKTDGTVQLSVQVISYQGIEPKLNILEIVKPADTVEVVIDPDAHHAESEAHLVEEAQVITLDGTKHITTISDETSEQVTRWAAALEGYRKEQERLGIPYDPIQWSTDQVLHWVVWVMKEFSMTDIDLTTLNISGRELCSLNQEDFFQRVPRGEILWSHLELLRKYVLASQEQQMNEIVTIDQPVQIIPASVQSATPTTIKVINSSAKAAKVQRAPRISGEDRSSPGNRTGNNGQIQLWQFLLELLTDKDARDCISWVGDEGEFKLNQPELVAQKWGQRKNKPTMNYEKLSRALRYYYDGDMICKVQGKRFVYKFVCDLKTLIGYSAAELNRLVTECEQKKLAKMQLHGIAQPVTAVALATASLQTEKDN
# Summary of the method: as §1
# ERG = biological target: T6, ERG (Homo sapiens, UniProt P11308 1-479)
# T6 sequence: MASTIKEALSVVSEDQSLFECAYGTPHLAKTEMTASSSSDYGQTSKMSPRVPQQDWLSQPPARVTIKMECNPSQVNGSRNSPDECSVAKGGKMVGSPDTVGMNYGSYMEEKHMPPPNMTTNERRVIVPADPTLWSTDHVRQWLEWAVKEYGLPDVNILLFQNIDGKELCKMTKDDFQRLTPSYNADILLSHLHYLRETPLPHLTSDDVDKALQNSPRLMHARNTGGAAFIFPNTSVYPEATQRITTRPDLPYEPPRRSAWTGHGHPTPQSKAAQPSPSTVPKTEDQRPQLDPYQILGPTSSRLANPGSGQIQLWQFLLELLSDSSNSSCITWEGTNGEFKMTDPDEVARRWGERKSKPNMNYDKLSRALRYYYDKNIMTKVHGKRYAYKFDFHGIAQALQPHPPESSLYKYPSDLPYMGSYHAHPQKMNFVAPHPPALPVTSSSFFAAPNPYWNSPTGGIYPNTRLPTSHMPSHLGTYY
# Summary of the method: as §1
# EHF = biological target: T7, EHF (Homo sapiens, UniProt Q9NZC4 1-300)
# T7 sequence: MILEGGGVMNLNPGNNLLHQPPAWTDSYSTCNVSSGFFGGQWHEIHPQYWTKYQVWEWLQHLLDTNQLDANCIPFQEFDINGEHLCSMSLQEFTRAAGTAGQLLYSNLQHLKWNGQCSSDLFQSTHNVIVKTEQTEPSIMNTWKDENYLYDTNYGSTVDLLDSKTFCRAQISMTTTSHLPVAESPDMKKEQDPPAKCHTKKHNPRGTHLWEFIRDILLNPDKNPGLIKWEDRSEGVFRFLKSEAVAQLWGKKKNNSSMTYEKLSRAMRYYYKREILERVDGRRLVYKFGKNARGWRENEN
# Summary of the method: as §1
# SPI1 = SPI1 (Homo sapiens, UniProt P17947 1-270)
# Summary of the method: as §1
# FEV = biological target: T8, FEV (Homo sapiens, UniProt Q99581 1-238)
# T8 sequence: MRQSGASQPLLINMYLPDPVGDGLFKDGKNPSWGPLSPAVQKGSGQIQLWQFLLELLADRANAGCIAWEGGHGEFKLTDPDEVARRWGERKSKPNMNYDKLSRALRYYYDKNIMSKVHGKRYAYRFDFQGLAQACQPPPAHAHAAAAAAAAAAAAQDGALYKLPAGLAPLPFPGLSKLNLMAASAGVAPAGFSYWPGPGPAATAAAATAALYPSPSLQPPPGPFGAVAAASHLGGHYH
# Summary of the method: as §1
# ETV1 = ETV1 (Homo sapiens, UniProt P50549 1-477)
# Summary of the method: as §1
# ETV3L = biological target: T9, ETV3L (Homo sapiens, UniProt Q6ZN32 1-361)
# T9 sequence: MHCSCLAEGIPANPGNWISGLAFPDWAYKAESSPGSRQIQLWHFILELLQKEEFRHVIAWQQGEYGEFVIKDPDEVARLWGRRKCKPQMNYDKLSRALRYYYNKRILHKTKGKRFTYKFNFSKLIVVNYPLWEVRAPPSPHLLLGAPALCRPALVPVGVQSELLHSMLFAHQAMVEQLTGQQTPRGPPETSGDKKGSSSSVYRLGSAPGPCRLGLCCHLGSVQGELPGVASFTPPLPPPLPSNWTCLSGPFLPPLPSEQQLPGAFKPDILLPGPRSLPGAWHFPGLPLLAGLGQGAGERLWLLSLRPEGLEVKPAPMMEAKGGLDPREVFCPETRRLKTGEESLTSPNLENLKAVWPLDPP
# Summary of the method: as §1
# ETS2 = biological target: T10, ETS2 (Homo sapiens, UniProt P15036 1-469)
# T10 sequence: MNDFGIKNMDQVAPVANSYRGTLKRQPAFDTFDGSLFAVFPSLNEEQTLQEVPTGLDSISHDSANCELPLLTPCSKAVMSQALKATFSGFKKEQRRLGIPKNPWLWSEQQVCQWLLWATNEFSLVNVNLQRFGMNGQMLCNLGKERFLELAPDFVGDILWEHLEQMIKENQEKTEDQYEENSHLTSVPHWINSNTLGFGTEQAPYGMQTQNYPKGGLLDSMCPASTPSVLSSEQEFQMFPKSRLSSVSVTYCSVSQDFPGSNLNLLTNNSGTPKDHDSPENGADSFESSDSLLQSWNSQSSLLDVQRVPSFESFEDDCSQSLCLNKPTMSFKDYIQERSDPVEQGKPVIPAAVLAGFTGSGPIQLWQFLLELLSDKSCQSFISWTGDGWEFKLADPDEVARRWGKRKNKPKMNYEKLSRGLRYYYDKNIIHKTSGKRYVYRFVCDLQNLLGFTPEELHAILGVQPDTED
# Summary of the method: as §1
# SPDEF = biological target: T11, SPDEF (Homo sapiens, UniProt O95238 1-335)
# T11 sequence: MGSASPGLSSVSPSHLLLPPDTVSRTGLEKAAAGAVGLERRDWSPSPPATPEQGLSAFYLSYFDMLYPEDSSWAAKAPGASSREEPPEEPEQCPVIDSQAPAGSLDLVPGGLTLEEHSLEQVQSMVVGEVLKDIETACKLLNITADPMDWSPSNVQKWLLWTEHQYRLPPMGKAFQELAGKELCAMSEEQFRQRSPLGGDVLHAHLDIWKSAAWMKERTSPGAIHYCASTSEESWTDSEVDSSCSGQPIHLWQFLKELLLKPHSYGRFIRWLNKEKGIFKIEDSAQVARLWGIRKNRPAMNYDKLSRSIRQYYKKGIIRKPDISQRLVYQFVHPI
# Summary of the method: as §1
# ETV3 = biological target: T12, ETV3 (Homo sapiens, UniProt P41162-2 1-143)
# T12 sequence: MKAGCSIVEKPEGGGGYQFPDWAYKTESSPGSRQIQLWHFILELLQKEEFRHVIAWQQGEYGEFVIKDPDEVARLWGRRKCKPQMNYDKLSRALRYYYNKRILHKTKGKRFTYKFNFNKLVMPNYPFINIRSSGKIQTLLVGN
# Summary of the method: as §1
# Chain of ETV5 (P41161 whole entry): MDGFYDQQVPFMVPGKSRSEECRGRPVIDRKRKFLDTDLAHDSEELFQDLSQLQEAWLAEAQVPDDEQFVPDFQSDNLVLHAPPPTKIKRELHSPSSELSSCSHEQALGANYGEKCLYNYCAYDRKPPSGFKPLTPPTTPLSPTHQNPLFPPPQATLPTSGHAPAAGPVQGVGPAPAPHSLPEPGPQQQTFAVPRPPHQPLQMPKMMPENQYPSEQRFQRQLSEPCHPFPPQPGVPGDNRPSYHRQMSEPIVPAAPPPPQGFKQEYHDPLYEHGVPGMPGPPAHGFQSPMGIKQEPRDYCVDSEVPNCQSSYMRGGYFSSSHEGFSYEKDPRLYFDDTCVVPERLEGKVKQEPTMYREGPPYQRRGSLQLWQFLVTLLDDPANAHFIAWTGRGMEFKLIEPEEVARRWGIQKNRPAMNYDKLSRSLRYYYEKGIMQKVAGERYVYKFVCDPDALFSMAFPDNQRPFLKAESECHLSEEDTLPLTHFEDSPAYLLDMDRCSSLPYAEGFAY
# Chain of SPIB (Q01892 whole entry): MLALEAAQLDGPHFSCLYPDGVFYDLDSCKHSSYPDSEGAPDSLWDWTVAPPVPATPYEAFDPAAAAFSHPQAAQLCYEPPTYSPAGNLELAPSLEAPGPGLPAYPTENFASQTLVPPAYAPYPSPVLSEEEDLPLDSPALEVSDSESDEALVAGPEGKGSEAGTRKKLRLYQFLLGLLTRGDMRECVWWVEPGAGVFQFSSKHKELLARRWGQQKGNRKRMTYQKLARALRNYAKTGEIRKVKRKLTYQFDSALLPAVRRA
# Chain of ELF4 (Q99607 whole entry): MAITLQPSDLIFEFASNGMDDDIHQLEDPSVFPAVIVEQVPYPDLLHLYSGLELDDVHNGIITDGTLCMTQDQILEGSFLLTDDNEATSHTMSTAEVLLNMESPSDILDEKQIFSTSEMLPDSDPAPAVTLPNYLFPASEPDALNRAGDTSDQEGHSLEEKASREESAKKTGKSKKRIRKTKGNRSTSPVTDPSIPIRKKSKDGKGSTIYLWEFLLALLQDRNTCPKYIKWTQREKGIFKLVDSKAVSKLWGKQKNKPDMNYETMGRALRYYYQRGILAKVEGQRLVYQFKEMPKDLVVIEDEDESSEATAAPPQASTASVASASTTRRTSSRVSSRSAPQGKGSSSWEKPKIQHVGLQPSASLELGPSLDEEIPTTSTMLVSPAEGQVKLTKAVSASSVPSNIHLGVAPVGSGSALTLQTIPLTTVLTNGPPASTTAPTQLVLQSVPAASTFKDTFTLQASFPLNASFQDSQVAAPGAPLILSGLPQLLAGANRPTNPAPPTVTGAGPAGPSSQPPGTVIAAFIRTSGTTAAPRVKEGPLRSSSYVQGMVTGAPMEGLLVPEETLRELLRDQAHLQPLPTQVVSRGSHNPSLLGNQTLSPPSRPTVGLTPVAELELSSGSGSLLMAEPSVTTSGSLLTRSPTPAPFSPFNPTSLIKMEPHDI
# Chain of ETV1 (P50549 whole entry): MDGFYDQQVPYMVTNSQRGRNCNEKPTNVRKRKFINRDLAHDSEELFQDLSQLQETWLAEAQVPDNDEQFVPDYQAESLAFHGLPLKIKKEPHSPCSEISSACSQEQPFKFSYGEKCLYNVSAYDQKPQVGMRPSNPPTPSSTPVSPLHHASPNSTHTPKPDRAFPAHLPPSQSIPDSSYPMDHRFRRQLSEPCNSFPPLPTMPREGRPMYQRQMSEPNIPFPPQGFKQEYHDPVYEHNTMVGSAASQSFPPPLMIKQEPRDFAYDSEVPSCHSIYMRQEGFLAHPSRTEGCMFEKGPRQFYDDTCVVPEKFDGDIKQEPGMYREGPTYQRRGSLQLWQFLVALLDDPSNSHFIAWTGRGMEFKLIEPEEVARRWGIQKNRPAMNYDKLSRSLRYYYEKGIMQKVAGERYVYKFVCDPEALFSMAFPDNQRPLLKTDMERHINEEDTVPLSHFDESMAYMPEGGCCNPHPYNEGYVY
# Chain of ELF1 (P32519 whole entry): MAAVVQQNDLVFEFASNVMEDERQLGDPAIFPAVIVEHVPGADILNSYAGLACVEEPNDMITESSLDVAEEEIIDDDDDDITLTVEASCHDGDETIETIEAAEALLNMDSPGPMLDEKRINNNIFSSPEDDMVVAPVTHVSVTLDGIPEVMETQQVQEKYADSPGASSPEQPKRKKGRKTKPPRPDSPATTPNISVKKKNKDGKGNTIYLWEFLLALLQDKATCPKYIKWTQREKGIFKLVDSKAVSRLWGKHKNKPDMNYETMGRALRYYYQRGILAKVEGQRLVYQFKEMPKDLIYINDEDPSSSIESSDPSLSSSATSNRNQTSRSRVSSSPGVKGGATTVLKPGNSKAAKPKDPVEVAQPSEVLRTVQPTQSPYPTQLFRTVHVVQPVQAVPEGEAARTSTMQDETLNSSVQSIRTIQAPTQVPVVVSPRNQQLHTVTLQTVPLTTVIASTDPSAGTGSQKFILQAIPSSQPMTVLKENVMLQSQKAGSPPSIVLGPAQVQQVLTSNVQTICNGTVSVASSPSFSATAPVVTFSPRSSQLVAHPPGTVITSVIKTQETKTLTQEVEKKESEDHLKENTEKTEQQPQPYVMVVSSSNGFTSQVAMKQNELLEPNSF
Sequence,binding signal (FLI1),binding signal (ELK1),binding signal (ELF1),binding signal (SPIB),binding signal (ETV5),binding signal (SPIC),binding signal (ELF4),binding signal (ERF),binding signal (GABPA),binding signal (ERG),binding signal (EHF),binding signal (SPI1),binding signal (FEV),binding signal (ETV1),binding signal (ETV3L),binding signal (ETS2),binding signal (SPDEF),binding signal (ETV3)
CATCCA,"1.01 fold enrichment (6-mer frequency, TF over GST control)","1.06 fold enrichment (6-mer frequency, TF over GST control)","1.02 fold enrichment (6-mer frequency, TF over GST control)","1 fold enrichment (6-mer frequency, TF over GST control)","1.01 fold enrichment (6-mer frequency, TF over GST control)","1.05 fold enrichment (6-mer frequency, TF over GST control)","1.02 fold enrichment (6-mer frequency, TF over GST control)","1.01 fold enrichment (6-mer frequency, TF over GST control)",,,,,,,,,,
TGGTGC,"1.12 fold enrichment (6-mer frequency, TF over GST control)","1.14 fold enrichment (6-mer frequency, TF over GST control)",,"1.06 fold enrichment (6-mer frequency, TF over GST control)","1.1 fold enrichment (6-mer frequency, TF over GST control)","1.14 fold enrichment (6-mer frequency, TF over GST control)","1.07 fold enrichment (6-mer frequency, TF over GST control)","1.11 fold enrichment (6-mer frequency, TF over GST control)","1.1 fold enrichment (6-mer frequency, TF over GST control)","1.16 fold enrichment (6-mer frequency, TF over GST control)","1.15 fold enrichment (6-mer frequency, TF over GST control)","1.12 fold enrichment (6-mer frequency, TF over GST control)","1 fold enrichment (6-mer frequency, TF over GST control)","1.06 fold enrichment (6-mer frequency, TF over GST control)","1.05 fold enrichment (6-mer frequency, TF over GST control)","1.01 fold enrichment (6-mer frequency, TF over GST control)","1.19 fold enrichment (6-mer frequency, TF over GST control)","1.17 fold enrichment (6-mer frequency, TF over GST control)"
